Sm TGR inh: S. mansoni TGR enzyme inhibition; purified TGR, DTNB reduction, TNB absorbance 405 nm; Potency, µM (top dose mostly 114 µM), actives largely listed as inhibitors; hit rate 3% among 360,000; note: nearly all actives have a fitted effect of over 60% in size
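First, TGR (20 nM dispensed) and NADPH were mixed with compound. Second, a 15 min room-temperature incubation followed. Third, further NADPH and then DTNB were added to start the reaction. Finally, TNB absorbance was monitored kinetically.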
RE007 growth inh: less growth of the S. pombe RE007 Vpr strain; S. pombe RE007 Vpr strain, BacTiter-Glo ATP luminescence, 24 h; Potency, µM (doses to about 92.2 µM), actives largely listed as inhibitors; hit rate 0.21% among 360,000; active = well fitted falling curve with a large enough effect; inconclusive = small, poorly fitted or top-dose-only effect; inactive = no such curve, though single readings can be large or run the other way; note: nearly all actives have a fitted effect of over 50% in size
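Fission yeast RE007 carrying one integrated HIV-1 vpr copy, seeded at OD 0.01 in PMG+AL medium with 23 nL pinned compound. Grown 24 h at 30 degrees; viability read by BacTiter-Glo luminescence after 5 min.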
FMDV inh: foot and mouth disease virus antiviral activity; FMDV antiviral cell-based qHTS; Potency, µM (doses to about 57.9 µM), most hits filed as inhibitors; hit rate 1.2% among 410,000; AID 1159524; calls by dose curve; tested in HEK293T cells; note: read-out not given here; nearly all actives have a fitted effect of over 45% in size
Tb PYK inh: inhibitors of Trypanosoma brucei pyruvate kinase; Q57TT1; Potency, µM (series often up to 76.8 µM), hits mostly inhibitors; TbPYK enzyme, Kinase-Glo Plus ATP luminescence, 45 min; hit rate 0.12% among 410,000; note: nearly all actives have a fitted effect of over 50% in size
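Assay buffer: 50 mM TEA pH 7.2, 100 mM KCl, 10 mM MgCl2, 0.05% BSA, 0.01% Tween-20. Pyruvate kinase from T. brucei plus substrate met compound, then ADP (130 uM final). Luminescence was read post 45 min RT.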
HCMV inh: human cytomegalovirus inhibition; HFF cells, HCMV-luciferase reporter, 72 h; hits give low values; activity change, negative = inhibition, % at 57.5 µM; hit rate 4.5% among 410,000; in the data active = activity change below about -60%; inconclusive = no clear call, values can overlap the other calls; inactive = above about -39%
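Luciferase read-out from HCMV-luciferase-infected HFFs (MOI 1 PFU/cell) 72 h post infection at 37C; compounds added after 16 h cell attachment; activity normalized between buffer-only basal and Salinomycin (10uM) inhibitor controls.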
Giardia FBPA inh: Giardia lamblia aldolase inhibition. purified Giardia FBPA. A8B2U2. hit rate 0.71% among 290,000. Potency, µM (highest dose often 59.6 µM), hits mostly inhibitors; note: nearly all actives have a fitted effect of over 55% in size
Target sequence (A8B2U2 whole entry, looked up): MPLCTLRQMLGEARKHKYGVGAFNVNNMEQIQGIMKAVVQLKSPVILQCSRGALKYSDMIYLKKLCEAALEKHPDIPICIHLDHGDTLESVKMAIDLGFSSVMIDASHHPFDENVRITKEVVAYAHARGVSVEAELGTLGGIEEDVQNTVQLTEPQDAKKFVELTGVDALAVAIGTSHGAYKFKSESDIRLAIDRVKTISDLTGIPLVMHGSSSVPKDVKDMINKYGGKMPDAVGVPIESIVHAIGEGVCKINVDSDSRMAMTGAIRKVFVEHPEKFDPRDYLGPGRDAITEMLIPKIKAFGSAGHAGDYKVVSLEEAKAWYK
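40 nM FBPA preincubated 10 min at RT with compound (up to 57.5 uM final), then substrate plus GAPDH/TPI/NAD/arsenate coupling and diaphorase/resazurin added. Fluorescence read after 20 min at RT, 525/598 nm.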
Large screens that a line does not name were inactive. This is a sample that favours compounds with a hit; in the whole collection about 7.7% have one here. Unless noted, calls come from the whole dose curve; as a rule, active = well fitted curve in the direction sought with a large enough effect; inconclusive = small, poorly fitted or top-dose-only effect, or another doubt; inactive = no such curve, though single readings can be large; an effect the other way counts as inactive or inconclusive.

O=C(C1CCCN(S(=O)(=O)c2cccc3nsnc23)C1)N1CC=C(c2ccccc2)CC1 (centres undefined)	FMDV inh 20µM, HCMV inh -61
Cc1nc(-n2nc(C)c(Cc3ccc(Cl)cc3)c2C)sc1C(=O)N1CCC(C)CC1	FMDV inh inconclusive (no result: RE007 growth inh, Giardia FBPA inh)
CC(=O)NC(NC(C)=O)c1cccc(OCc2ccccc2)c1	HCMV inh -68
O=C(CCN1CCCCC1)Nc1ccc2c(c1)C(=O)c1ccc(NC(=O)CCN3CCCCC3)cc1C2=O	none (no result: Sm TGR inh, RE007 growth inh, FMDV inh, Tb PYK inh, HCMV inh)
CCc1ccc(NC(=O)CSc2nnc(-c3nonc3NC(C)=O)n2-c2ccccc2)cc1	none (no result: RE007 growth inh, Giardia FBPA inh)
CCOc1ccc(CNC(=O)c2ccc3nc(Cc4ccc(OC)cc4)oc3c2)cc1OC	none (no result: RE007 growth inh, Giardia FBPA inh)
COc1cccc(C(c2c(NC(=O)c3ccco3)sc(C)c2C)N2CCOCC2)c1 (centres undefined)	none (no result: Giardia FBPA inh)
N#C/C(=C\c1ccco1)Sc1nc2ccccc2s1	Sm TGR inh 39.8µM
COc1ccc(C(O)(CCC(C)C)C(CN2CCOCC2)c2ccccc2)cc1 (centres undefined)	FMDV inh inconclusive, HCMV inh inconclusive
CC[C@H](C)[C@@H](CN[C@H](C)CNC)NCCC(c1ccccc1)c1ccccc1	HCMV inh -97.0
Cc1ccc2[nH]c3c(N4CCN(Cc5ccc6c(c5)OCO6)CC4)ncnc3c2c1	HCMV inh inconclusive (no result: RE007 growth inh, FMDV inh, Tb PYK inh)
COc1ccc(-c2csc3ncnc(N4CCN(S(=O)(=O)c5ccc(Cl)s5)CC4)c23)cc1	HCMV inh -66 (no result: Giardia FBPA inh)
CC(=O)c1ccc(N2CCN(c3ccc(S(=O)(=O)NCCCN(C)C)cc3[N+](=O)[O-])CC2)cc1	none
O=C(O)c1ccc(/C=N\Nc2ccc(S(=O)(=O)N3CCOCC3)cc2[N+](=O)[O-])cc1	Sm TGR inh 45µM
COc1cc(NC(=O)CC2C(=O)N(c3cccc(C)c3)C(=O)N2Cc2ccco2)cc(OC)c1 (centres undefined)	Sm TGR inh 50µM (no result: RE007 growth inh, Giardia FBPA inh)
Cc1cc2c(c(=O)n1-c1ccccc1)C1O[C@](c3ccsc3)(Cc3cc(C#N)ccc31)O2	none (no result: RE007 growth inh, FMDV inh, Tb PYK inh, HCMV inh)
CCc1ccccc1NC(=O)CSc1nc2n[nH]c(C)c2c(=N)n1-c1cccc(C)c1	none (no result: RE007 growth inh, Giardia FBPA inh)
NNC(=O)c1cc2ccccc2cc1O	FMDV inh 6.3µM, HCMV inh -74 (no result: RE007 growth inh)
Cc1c(C(=O)NCc2cccc(Cl)c2)sc2nc3n(c(=O)c12)CCC3	none (no result: RE007 growth inh, Giardia FBPA inh)
O=C(N1CCCCC1)N1CCC[C@@H]1c1noc2ccccc12	none (no result: Sm TGR inh, RE007 growth inh, FMDV inh, Tb PYK inh, Giardia FBPA inh)
CC(C)NC(=O)NC1C2CC3CC(C2)CC1C3 (centres undefined)	Sm TGR inh 89.1µM
Cc1cc(C)c(C)c(S(=O)(=O)N2CCN(C(=O)c3ccco3)CC2)c1C	FMDV inh inconclusive (no result: Sm TGR inh, Giardia FBPA inh)
O=[N+]([O-])c1cccc(NC(=S)Nc2nc(-c3ccc(Cl)cc3Cl)cs2)c1	HCMV inh -87 (no result: RE007 growth inh, FMDV inh, Tb PYK inh, Giardia FBPA inh)
CCCN(CC(=O)Nc1ccc(F)c(F)c1F)CC(=O)Nc1c(C)n(C)n(-c2ccccc2)c1=O	FMDV inh inconclusive, HCMV inh -68.8 (no result: Giardia FBPA inh)
Cc1ccc(C(=O)COC(=O)CCC(=O)Nc2ccc(Oc3ccccc3)cc2)cc1	none (no result: RE007 growth inh, Giardia FBPA inh)
CCOc1c(/C=C(\C#N)C(N)=O)c2ccccc2n1CC	FMDV inh inconclusive, HCMV inh -67.3
O=C(C[n+]1cc(Br)cc2ccccc21)c1ccc(Br)cc1	none
COc1cc(C(=O)OCC(=O)Nc2ccc(N3CCOCC3)cc2)ccc1OCC(C)C	Sm TGR inh 50µM (no result: Giardia FBPA inh)
COc1ccc(-n2ncc3c(N4CCC(C)CC4)ncnc32)cc1	none
COc1ccc(-n2nc3c(c2NC(=O)c2ccco2)CS(=O)(=O)C3)cc1	Sm TGR inh 45µM
CCOc1ccc(CCN2C(=S)N([C@@H](Cc3ccc(O)cc3)CN3CCC[C@@H]3CN3C(=S)NC[C@@H]3CC(C)C)C[C@@H]2Cc2ccc(O)cc2)cc1	HCMV inh -63 (no result: Sm TGR inh, Giardia FBPA inh)
CN(C)c1cc[n+](CC(=O)Nc2ccc(Oc3ccccc3)cc2)cc1	HCMV inh -97.8
Cn1cnc(C(=O)NCc2ccc(CNC(=O)OC(C)(C)C)cc2)c1C(=O)NCc1ccc(CNC(=O)OC(C)(C)C)cc1	FMDV inh 16µM, HCMV inh inconclusive (no result: Sm TGR inh, Giardia FBPA inh)
CCc1ccccc1NC(=O)CSC1=C(C#N)C(c2ccc(O)c(OC)c2)C2=C(CCCC2=O)N1 (centres undefined)	Sm TGR inh 40µM, FMDV inh inconclusive
C=CC1=C(C(=O)O)N2C(=O)[C@@H](NC(=O)C(N=O)c3csc(N)n3)[C@H]2SC1 (some centres undefined)	Giardia FBPA inh 16µM (no result: Sm TGR inh, RE007 growth inh, FMDV inh, HCMV inh)
Cc1sc2nc(CSc3ccccc3)nc(N3CCN(C)CC3)c2c1C	FMDV inh inconclusive, HCMV inh inconclusive
CCCCn1c(SCc2nnc(-c3ccccc3)o2)nc2c1c(=O)n(C)c(=O)n2C	HCMV inh -66
COc1cccc(CN2CCN3C=C(C(=O)NC4CCc5ccccc54)OC3=NC2=O)c1 (centres undefined)	none (no result: Sm TGR inh, RE007 growth inh, FMDV inh, Tb PYK inh, Giardia FBPA inh)
Cc1ccc(NC(=O)c2ccc(F)c(S(=O)(=O)N3CCOCC3)c2)cc1F	FMDV inh inconclusive, HCMV inh -68.6
COc1cccc(NC(=O)c2oc3ccc(S(=O)(=O)N(C)C4CCCCC4)cc3c2C)c1	none (no result: RE007 growth inh, Giardia FBPA inh)
COc1ccc(C)cc1Nc1c2c(nc3ccccc13)CCC2	FMDV inh inconclusive, HCMV inh -88.5
Cc1nc2c(ccc3nc(NC(=O)c4ccc5c(c4)OCCO5)sc32)s1	HCMV inh -82 (no result: FMDV inh)
Cc1cc(C(=O)CN2CC(C)OC(C)C2)c(C)n1-c1ccccc1 (centres undefined)	Sm TGR inh 45µM
CCc1ccccc1NC(=O)c1ccc(F)c(S(=O)(=O)N2CCN(c3ccccc3OC)CC2)c1	FMDV inh inconclusive, HCMV inh -62.4 (no result: RE007 growth inh, Giardia FBPA inh)
C=C[C@]1(C)C=C2C(=O)[C@@]3(O)OC(=O)[C@@]4(CCCC(C)(C)[C@H]34)[C@@]2(O)CC1	FMDV inh 2.82µM, HCMV inh -101.3 (no result: Sm TGR inh, Giardia FBPA inh)
CC(C)Oc1cc(F)ccc1-c1cc(C(=O)NCc2ccccn2)[nH]n1	HCMV inh -76 (no result: Sm TGR inh, Giardia FBPA inh)
O=S(=O)(c1cccc2cccnc12)N1CCc2ccccc21	HCMV inh -62.7
O=C(CSc1nnc(Cc2ccccc2)o1)NCc1ccco1	Sm TGR inh 44.7µM
Cn1c(SCC(=O)N2CCN(c3ccccc3)CC2)nnc1-c1ccncc1	none
CCOC(CNc1ncnc2sc(-c3ccccc3)cc12)OCC	Sm TGR inh inconclusive, HCMV inh -71.5
COc1ccc(Nc2ncnc3c2cnn3-c2ccccc2)cc1OC	HCMV inh inconclusive
Cc1ccccc1NS(=O)(=O)c1cc(C(=O)NCCSC2CCCCC2)ccc1C	RE007 growth inh 11µM, HCMV inh inconclusive (no result: FMDV inh)
CCCCCCC(O)(c1ccc(OC)cc1)C(CN1CCOCC1)c1ccccc1 (centres undefined)	HCMV inh -69.3
Cc1ccc2[nH]c(C)c(/C=C/c3cc[n+](C)cc3)c2c1	RE007 growth inh inconclusive, HCMV inh -99.8
CN(c1ccccc1C(=O)O)S(=O)(=O)c1ccc2[nH]c(=O)oc2c1	none (no result: RE007 growth inh, Giardia FBPA inh)
